Assay results reported in PubChem BioAssay AID1159580 (chemical genetic matrix, 2015).
Several values for one entry are separate records, joined by “and”; a condition that tells them apart may be missing. Identical values can stand only once. The campaign covered roughly 5,500 compounds. About 2,000 (36%) were called active. About 18% were inconclusive and are not listed. Cut-off read from the data, not from the text of the source: active = normalized growth mostly below about 0.91 (no sharp cut-off); inconclusive = no clear call, values can overlap the other calls; inactive = mostly above about 0.92. The list shows a part of the results.

Test: chemical genetic growth profiling, strain panel (AID 1159580);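 note: tested at 20 µM; growth read once vehicle control cultures reached saturation at 30 °C; 1 = growth at the plate median or of vehicle wells; lower values mean less growth of the strain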
Details: growth OD
[1] = S. cerevisiae deletion strains, locus YHR030C, strain SLT2, hits give low values
[2] = S. cerevisiae deletion strains, locus YHR079C, strain IRE1, hits give low values
[3] = S. cerevisiae deletion strains, locus YJL095W, strain BCK1, hits give low values
[4] = S. cerevisiae deletion strains, locus YJR066W, strain TOR1, hits give low values
[5] = S. cerevisiae deletion strains, locus YLR113W, strain HOG1, hits give low values
[6] = S. cerevisiae deletion strains, locus YNL183C, strain NPR1, hits give low values
[7] = S. cerevisiae deletion strains, locus YOR231W, strain MKK1, hits give low values
[8] = S. cerevisiae deletion strains, locus YPL256C, strain CLN2, hits give low values

Measured: normalized growth

NC(N)=NC(N)=NCCc1ccccc1
inactive: [1] 0.956 | [2] 0.96 | [3] 0.961 | [4] 0.953 | [5] 0.965 | [6] 0.916 | [7] 0.975 | [8] 0.934

CC(C)N=C(N)N=C(N)Nc1ccc(Cl)cc1
inactive: S. cerevisiae deletion strains, locus YAL013W, strain DEP1, hits give low values 1.02 | S. cerevisiae deletion strains, locus YBR021W, strain FUR4, hits give low values 1.02 | S. cerevisiae deletion strains, locus YBR229C, strain ROT2, hits give low values 1.01 | S. cerevisiae deletion strains, locus YCL029C, strain bik1, hits give low values 1.02 | S. cerevisiae deletion strains, locus YDL035C, strain GPR1, hits give low values 1.01 | S. cerevisiae deletion strains, locus YDL074C, strain BRE1, hits give low values 1.02 | S. cerevisiae deletion strains, locus YDL101C, strain DUN1, hits give low values 1.01 | S. cerevisiae deletion strains, locus YDL134C, strain PPH21, hits give low values 1.01 | S. cerevisiae deletion strains, locus YDL185W, strain tfp1, hits give low values 1.01 | S. cerevisiae deletion strains, locus YDL192W, strain arf1, hits give low values 1.01 | S. cerevisiae deletion strains, locus YDR101C, strain arx1, hits give low values 1.01 | S. cerevisiae deletion strains, locus YDR150W, strain NUM1, hits give low values 1.02 | S. cerevisiae deletion strains, locus YDR162C, strain NBP2, hits give low values 1.01 | S. cerevisiae deletion strains, locus YDR318W, strain mcm21, hits give low values 1.02 | S. cerevisiae deletion strains, locus YDR388W, hits give low values 1.02 | S. cerevisiae deletion strains, locus YDR502C, strain sam2, hits give low values 1.01 | S. cerevisiae deletion strains, locus YEL061C, strain CIN8, hits give low values 1 | S. cerevisiae deletion strains, locus YER110C, hits give low values 1.02 | S. cerevisiae deletion strains, locus YER155C, strain BEM2, hits give low values 1.01 | S. cerevisiae deletion strains, locus YER167W, strain BCK2, hits give low values 1.02 | S. cerevisiae deletion strains, locus YGL078C, strain dbp3, hits give low values 1.01 | S. cerevisiae deletion strains, locus YGL086W, strain mad1, hits give low values 1.01 | S. cerevisiae deletion strains, locus YGL248W, strain PDE1, hits give low values 1.02 | S. cerevisiae deletion strains, locus YGR078C, strain PAC10, hits give low values 1.01 | S. cerevisiae deletion strains, locus YGR135W, strain pre9, hits give low values 1 | S. cerevisiae deletion strains, locus YGR229C, strain SMI1, hits give low values 1.01 | S. cerevisiae deletion strains, locus YGR252W, strain gcn5, hits give low values 0.986 | [1] 1.01 and 1.03 | S. cerevisiae deletion strains, locus YHR079C, strain IRE1 (second series), hits give low values 1.02 | [2] 1 | S. cerevisiae deletion strains, locus YHR094C, strain hxt1, hits give low values 1.01 | S. cerevisiae deletion strains, locus YHR129C, strain ARP1, hits give low values 1 | S. cerevisiae deletion strains, locus YHR200W, strain rpn10, hits give low values 1.02 | S. cerevisiae deletion strains, locus YIL066C, strain RNR3, hits give low values 1.01 | S. cerevisiae deletion strains, locus YIL073C, strain SPO22, hits give low values 1.07 | S. cerevisiae deletion strains, locus YIL125W, strain kgd1, hits give low values 1.01 | S. cerevisiae deletion strains, locus YIR030C, strain dcg1, hits give low values 1.02 | [3] 1.02 and 0.993 | S. cerevisiae deletion strains, locus YJL134W, strain LCB3, hits give low values 1.01 | S. cerevisiae deletion strains, locus YJL168C, strain set2, hits give low values 1.02 | S. cerevisiae deletion strains, locus YJL187C, strain SWE1 (second series), hits give low values 1.01 | S. cerevisiae deletion strains, locus YJR043C, strain POL32, hits give low values 1.02 | [4] 0.987 | S. cerevisiae deletion strains, locus YJR075W, strain HOC1, hits give low values 1.02 | S. cerevisiae deletion strains, locus YKL009W, strain mrt4, hits give low values 1.01 | S. cerevisiae deletion strains, locus YKL068W, hits give low values 1.01 | S. cerevisiae deletion strains, locus YKL085W, strain MDH1 (second series), hits give low values 1.02 | S. cerevisiae deletion strains, locus YKL085W, strain MDH1, hits give low values 1.02 | S. cerevisiae deletion strains, locus YKL190W, strain CNB1, hits give low values 1.01 | S. cerevisiae deletion strains, locus YKR001C, strain vps1, hits give low values 1.02 | S. cerevisiae deletion strains, locus YLR039C, strain RIC1, hits give low values 1.05 | S. cerevisiae deletion strains, locus YLR058C, strain SHM2, hits give low values 1.02 | S. cerevisiae deletion strains, locus YLR102C, strain apc9, hits give low values 1.02 | [5] 0.951 | S. cerevisiae deletion strains, locus YLR262C, strain YPT6, hits give low values 1.04 | S. cerevisiae deletion strains, locus YLR268W, strain sec22, hits give low values 1.03 | S. cerevisiae deletion strains, locus YLR330W, strain CHS5, hits give low values 1.01 | S. cerevisiae deletion strains, locus YLR342W, strain FKS1 (second series), hits give low values 1.02 | S. cerevisiae deletion strains, locus YLR371W, strain rom2, hits give low values 1.03 | S. cerevisiae deletion strains, locus YLR418C, strain cdc73, hits give low values 1.02 | S. cerevisiae deletion strains, locus YML016C, strain PPZ1, hits give low values 1.01 | S. cerevisiae deletion strains, locus YML032C, strain rad52, hits give low values 1.02 | S. cerevisiae deletion strains, locus YML124C, strain tub3, hits give low values 1.01 | S. cerevisiae deletion strains, locus YMR078C, strain ctf18, hits give low values 1.02 | S. cerevisiae deletion strains, locus YMR223W, strain ubp8, hits give low values 1.01 | S. cerevisiae deletion strains, locus YMR263W, strain SAP30, hits give low values 1.01 | S. cerevisiae deletion strains, locus YMR307W, strain GAS1, hits give low values 1.04 | S. cerevisiae deletion strains, locus YNL067W, strain RPL9B, hits give low values 1.01 | S. cerevisiae deletion strains, locus YNL128W, strain TEP1, hits give low values 1.01 | S. cerevisiae deletion strains, locus YNL153C, strain GIM3, hits give low values 1.01 | [6] 0.968 | S. cerevisiae deletion strains, locus YNL233W, strain BNI4, hits give low values 1.01 | S. cerevisiae deletion strains, locus YNL250W, strain rad50, hits give low values 1.01 | S. cerevisiae deletion strains, locus YNL271C, strain bni1, hits give low values 1.01 | S. cerevisiae deletion strains, locus YNL298W, strain CLA4, hits give low values 1.01 | S. cerevisiae deletion strains, locus YNL307C, strain MCK1, hits give low values 1.02 | S. cerevisiae deletion strains, locus YNL322C, strain KRE1, hits give low values 1.01 | S. cerevisiae deletion strains, locus YNR052C, strain pop2, hits give low values 1.01 | S. cerevisiae deletion strains, locus YOL006C, strain TOP1, hits give low values 1.02 | S. cerevisiae deletion strains, locus YOL012C, strain htz1 1.92 | S. cerevisiae deletion strains, locus YOL147C, strain pex11, hits give low values 1.01 | S. cerevisiae deletion strains, locus YOR061W, strain CKA2, hits give low values 1.01 | S. cerevisiae deletion strains, locus YOR069W, strain VPS5, hits give low values 1.01 | S. cerevisiae deletion strains, locus YOR136W, strain idh2, hits give low values 1.02 | S. cerevisiae deletion strains, locus YOR144C, strain elg1, hits give low values 1.02 | S. cerevisiae deletion strains, locus YOR184W, strain ser1, hits give low values 1.01 | [7] 1.01 | S. cerevisiae deletion strains, locus YOR316C, strain cot1, hits give low values 1.02 | S. cerevisiae deletion strains, locus YPL055C, strain LGE1, hits give low values 1.03 | S. cerevisiae deletion strains, locus YPL241C, strain CIN2, hits give low values 1.01 | [8] 1.04 | S. cerevisiae deletion strains, locus YPR119W, strain clb2, hits give low values 1.01 | S. cerevisiae deletion strains, locus YPR141C, strain kar3, hits give low values 1.02 | S. cerevisiae deletion strains, locus YPR163C, strain tif3, hits give low values 1.02 | S. cerevisiae deletion strains, locus YPR167C, strain met16, hits give low values 1.02 | S. cerevisiae deletion strains, strain wtn01, hits give low values 1.01 | S. cerevisiae strains, strain wild type, hits give low values 1.01
